# Test results: PubChem BioAssay (NCI)
# The panel holds about 83,000 compounds, 20% with a hit somewhere; the sample as a whole holds those more often.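 Single-dose data. Exposure time 48 hours. Values below 10 considered active.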 A number with no mark means an inactive call. Active and inactive are the calls of the source.
# What was measured:
# Test in all cases: NCI-60 one-dose screen, 48 h (100 = growth as untreated, 0 = no growth, -100 = all killed)
# Conditions in all cases: 10 µM unless noted
# [1] = system: SR leukemia
# [2] = system: RPMI-8226 leukemia
# [3] = system: OVCAR-8 ovarian
# [4] = system: OVCAR-5 ovarian
# [5] = system: OVCAR-4 ovarian
# [6] = system: SK-OV-3 ovarian
# [7] = system: IGROV1 ovarian
# [8] = system: OVCAR-3 ovarian
# [9] = system: HS 578T breast
# [10] = system: NCI/ADR-RES ovarian
# [11] = system: T-47D breast
# [12] = system: BT-549 breast
# [13] = system: MDA-MB-435 melanoma
# [14] = system: SW-620 colon
# [15] = system: MCF7 breast
# [16] = system: HCT-116 colon
# [17] = system: HCC-2998 colon
# [18] = system: KM12 colon
Compound,growth [1],growth [2],growth [3],growth [4],growth [5],growth [6],growth [7],growth [8],growth [9],growth [10],growth [11],growth [12],growth [13],growth [14],growth [15],growth [16],growth [17],growth [18]
CCOC(=O)/C=C/C(=O)[C@H](CC(C)C)NC(=O)[C@H](Cc1ccccc1)NC(=O)OCc1ccccc1,-8.81% (active),-19.9% (active),72.8%,90.8%,91.9%,102%,75.6%,30%,93.4%,89.6%,8.32% (active),69.2%,75.8%,13.8%,19.7%,47.6%,99.2%,94.5%
O=C1CCc2c(sc3[nH]c(=S)n(Cc4ccccc4)c(=O)c23)C1,15.5%,3.36% (active),14.3%,9.59% (active),21.8%,22.2%,34.2%,9.16% (active),-3.81% (active),4.56% (active),6.69% (active),10.6%,15%,15.4%,15.8%,6.51% (active),23.9%,5.93% (active)
CCCCCCCCCCCCNC(=O)[C@H]1CSC(c2ccc(OC)c(F)c2)N1 (stereo partly specified),-50.9% (active),-53.3% (active),-51.1% (active),-98.6% (active),-96.6% (active),-98.1% (active),-76% (active),-91.9% (active),-49.6% (active),-60.4% (active),-68.9% (active),-84.3% (active),-92% (active),-70.4% (active),-68.1% (active),-88.7% (active),-83.6% (active),-84.6% (active)
CCOC(=O)Cc1cnn(C)c1NC(=O)c1ccc(Cl)cc1NC(C)=O,104%,102%,99.8%,99.3%,110%,102%,105%,108%,97%,106%,103%,93.2%,99.4%,105%,106%,101%,107%,102%
COc1ccc2nc3cc(Cl)ccc3c(N3CCN(c4nccc(NCc5ccccc5)n4)CC3)c2c1,20.9%,63.2%,71.4%,106%,67.3%,98.1%,92%,63.3%,83.3%,78.5%,41.8%,27.5%,73.9%,68%,24.6%,25.8%,84.3%,77%
NCc1cn2cc(Cl)sc2n1,102%,106%,105%,98%,100%,103%,109%,114%,113%,111%,111%,111%,113%,106%,95%,107%,102%,106%
NC(=S)N/N=C/c1ccc(OCc2ccccc2)cc1,62.8%,1.94% (active),78.2%,89.7%,44.8%,80%,52.8%,62.1%,81.2%,83.7%,20.8%,58.4%,74%,66.2%,52.1%,52.5%,79.2%,84.6%
COc1cccc(NC(=O)c2sc3nc4c(cc3c2N)CN(Cc2ccccc2)CC4)c1,28.8%,72.7%,47%,85.3%,20.5%,36.9%,44.2%,36.4%,20.8%,63.2%,66.1%,65.5%,4.27% (active),54.4%,49.5%,58.1%,77.3%,48.2%
COc1ccc(S(=O)(=O)NCCNc2nccc(-c3c(-c4cccc([N+](=O)[O-])c4)nc4sccn34)n2)cc1,78.4%,74%,83.7%,126%,63.1%,102%,67.3%,88.3%,91.1%,82%,44.4%,72.1%,77.9%,128%,61.3%,90%,128%,44.8%
CN1CCN(Cc2ccc(NC(=O)c3cncc(C#Cc4cncc5nccnc45)c3)cc2C(F)(F)F)CC1,63.7%,36.9%,62.1%,36.4%,38.9%,74.7%,22.2%,69.9%,39.6%,72.4%,46.5%,82.8%,21.9%,26.4%,33.8%,20.2%,33.6%,13.9%
COc1ccc2nc3cc(Cl)ccc3c(N3CCN(c4ccnc(N5CCN(C)CC5)n4)CC3)c2c1,-26.9% (active),11.2%,41.2%,81.4%,46.2%,87.2%,72.9%,-39.4% (active),106%,84.9%,-26.1% (active),55.5%,66.5%,-55.1% (active),-55.8% (active),-62.4% (active),8.43% (active),36%
Cc1ccccc1CCO,88.7%,108%,100%,95.9%,106%,98%,95.4%,106%,100%,101%,96.9%,95.1%,108%,94.7%,91.1%,93.6%,92.6%,109%
COc1cnc2c(c1)C(=O)c1c-2n(CCCN2CCCC2)c(=O)c2cc([N+](=O)[O-])ccc12,-1.06% (active),-34.1% (active),-37.2% (active),-28.4% (active),10.4%,-9.51% (active),-5.7% (active),-72.4% (active),35.1%,-20.2% (active),24.5%,18.2%,2.83% (active),-19.3% (active),3.81% (active),-67.5% (active),16.2%,-33.3% (active)
C(=N\Nc1nnn(Cc2ccccc2)n1)/c1ccccc1,17.2%,31.2%,39.8%,93.1%,79.4%,35.9%,50.4%,-38.1% (active),36.5%,-0.167% (active),45.6%,46.5%,-26.1% (active),35.2%,27.5%,43.8%,45.6%,19.4%
CCn1cc2c(cc1=O)-c1nc3ccccc3c3ccnc(c13)C2=O,15.1%,80.1%,55.2%,105%,80.7%,45.8%,70.2%,73.8%,94.4%,71.8%,56.8%,86.2%,63.3%,45.8%,29.6%,50%,78.8%,78.7%
CN(C)CCCC(=O)Nc1ccc(Cn2nnc3c2C(=O)c2nnn(Cc4ccc(NC(=O)CCCN(C)C)cc4)c2C3=O)cc1,74.7%,76.1%,86.6%,115%,-98.6% (active),89.8%,57.3%,4.3% (active),112%,108%,-5.44% (active),80.5%,-83.7% (active),52.3%,-40% (active),6.95% (active),59.3%,81.4%
CC(C)(C)n1cc(-c2ccnc(NCCCNS(=O)(=O)c3cccc4ccccc34)c2)c(-c2cccc(O)c2)n1,-1.59% (active),-34.8% (active),30.6%,48.4%,36.5%,71.4%,41.7%,43.6%,36.6%,36.5%,7.41% (active),39.8%,36.4%,16.3%,11.5%,29.4%,-49.4% (active),14.3%
